# Shown are actives, neighbours in structure and some others; about 6.8% of the full set was active somewhere.
# MK inhibit – S. pneumoniae MK inhibitors, primary screen, biochemical, PK/LDH-coupled NADH absorbance | 65,000 tested, 0.48% active | inhibition, % at 10 µM | AID 555, 2006 | mevalonate kinase [Streptococcus pneumoniae D39] | purified MK, PK/LDH-coupled NADH absorbance 340 nm;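 active means ranked among the strongest by inhibition in the single 10 µM screen, a fixed top-ranked set picked for dose follow-up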
# Abs 340nm – compound light absorbance at 340 nm, profiling panel, artefact control, biochemical, MLSMR library, data from PS, PMK, MK assays; compound absorbance at 340 nm, fold over control; fold change at 10 µM; 65,000 tested, under 10 active; AID 708, 2007;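 active means at 10 µM dose, initial 340 nm absorbance at least 2 fold that of control wells; inactive means change under 2 fold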;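 further: initial absorbance extrapolated from kinetic A340 decline of NADH oxidation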
# NADH enzymes – inhibitors of PK/LDH coupling enzymes, profiling panel, artefact control, biochemical, MLSMR library. coupled PK/LDH NADH assays, four targets. IC50, µM (highest dose often 10 µM), for the others: at the highest dose inhibition. 65,000 tested, 0.02% active;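 active means single-dose screening hits from any of four coupled enzyme assays that gave an IC50 when retested across doses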;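 further: the DPM-DC format reads NADH fluorescence rather than 340 nm absorbance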
# Fluor 339 460 – intrinsic fluorescence of library compounds, ex339/em460 – biochemical, MLSMR library, data from DPM-DC assay, artefact control, profiling panel; 65,000 tested, 5.5% active; AID 709, 2007; compound autofluorescence, ex339/em460 nm, NADH buffer; stronger effect = higher value; 1 = no-compound wells, NADH background; fluorescence fold increase at 10 µM;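 active means at 10 µM, mean starting fluorescence two-fold or more over control wells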;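 further: signal is the first read of a kinetic run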
# DPM-DC inhibit – S. pneumoniae DPM-DC inhibitors, primary screen, biochemical, PK/LDH-coupled NADH fluorescence. diphosphomevalonate decarboxylase (Streptococcus pneumoniae D39). calls only at 10 µM. 65,000 tested, 0.49% active. purified DPM-DC;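 active means the 320 compounds with the highest percent inhibition in the single-dose primary screen, excluding strongly autofluorescent ones, cut at about 32% in these data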;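 further: kinetic rate of NADH fluorescence loss reporting ADP formed by the decarboxylase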
# PMK inhibit – S. pneumoniae PMK inhibitors, primary screen, biochemical, mevalonate pathway, pilot trial included | inhibition, % at 10 µM | purified PMK, PK/LDH-coupled NADH absorbance 340 nm | AID 539, 2006 | phosphomevalonate kinase (Streptococcus pneumoniae D39) | 65,000 tested, 0.49% active;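 active means top-ranked compounds by inhibition in the single 10 µM screen, taking a fixed number of the strongest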;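 further: 0% = full reaction with DMSO carrier and 100% = background rate without enzyme reaction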
# Numbers without * were called inactive; i = inactive; / = not tested or not shown; + = active, no number; ! = a repeat was not active; [ ] = another dose, or the depositor's remark.
SMILES,MK inhibit,Abs 340nm,NADH enzymes,Fluor 339 460,DPM-DC inhibit,PMK inhibit
COc1ccc(OC)c(NC(=O)CSc2nnc(CNc3ccc(C)cc3C)o2)c1,9.0,0.97,7.0%,1.09,i,11.0
Cc1cc(-c2ccco2)c(C#N)c2nc3ccccc3n12,9.0,1.27,5.0%,2.22*,/,0.0
Cc1cc2c(cc1C)NC(c1c(C)n(C)n(-c3ccccc3)c1=O)C1=C(CC(C)(C)CC1=O)N2 (configuration not stated),7.0,1.06,6.0%,2.57*,i,3.0
OCC#CCSc1nnc(-c2ccncc2)o1,11.0,1.03,8.0%,1.13,i,12.0
O=C1Nc2ccc(S(=O)(=O)NCc3ccco3)c3cccc1c23,1.0,1.06,1.0%,2.19*,/,0.0
CC(Sc1nnc(N)s1)c1ccccc1Cl (configuration not stated),9.0,1.03,5.0%,1.06,i,5.0
CC1(C)Cc2nc3oc4c(N(CCO)Cc5ccccc5)ncnc4c3cc2CO1,8.0,1.02,7.0%,2.4*,i,4.0
CCc1cc(C(=O)OC)c(NC(=O)c2cc(Br)cs2)s1,0.0,1.12,0.0%,2.19*,i,0.0
CCN(CC)CCNC(=O)c1cc2c(=O)n(C)c3ccccc3c2n1C,3.0,1.06,4.0%,1.73,i,0.0
COc1ccc2nc(C)c3c(c2c1)OC(C)C3 (configuration not stated),3.0,1.07,2.0%,1.69,i,0.0
CCc1ccc2[nH]c(=O)c(CN(CCCN3CCOCC3)C(=O)Nc3ccc(Cl)cc3)cc2c1,3.0,0.99,4.0%,1.22,i,10.0
Cc1occc1-c1nnc(SCC(=O)N2CCOCC2)n1Cc1ccco1,9.0,0.96,4.0%,1.03,i,27.0*
CCOC(=O)C1CCCN(Cc2ccc(OC)cc2OC)C1 (configuration not stated),49.0*,1.07,16.0%,1.13,i,0.0
CCOC(=O)C(C)(C)Sc1nc2c(cnn2-c2ccc(Cl)cc2)c(=O)[nH]1,3.0,0.98,1.0%,0.98,i,0.0
COc1ccc(CN(C(=O)c2snc(C(N)=O)c2N)C(C(=O)NC(C)(C)C)c2ccco2)cc1 (configuration not stated),8.0,1.03,6.0%,2.26*,i,9.0
O=C(Nc1nnc(-c2ccccc2)o1)c1nc2ccccc2s1,1.0,1.14,3.0%,2.19*,/,5.0
Oc1oc(-c2ccco2)nc1C=Nc1cccc(Cl)c1,0.0,1.05,4.0%,1.04,i,5.0
COc1ccc(CN2CCN(C(=O)c3cccs3)CC2)cc1Br,49.0*,1.06,21.0%,1.07,i,13.0
CC1CCCN(C(=O)C(Cc2ccccc2)n2cccc2)C1 (configuration not stated),0.0,1.03,1.0%,1.09,i,4.0
COc1cc(OC)cc(-c2cc3nc4c(c(N5CCN(c6cnccn6)CC5)n3n2)CCCC4)c1,0.0,1.01,1.0%,2.75*,i,0.0
CCN(CC)S(=O)(=O)c1cccc(C(=O)Nc2nc3cc4c(cc3s2)OCCO4)c1,0.0,1.1,2.0%,2.1*,/,3.0
c1ccc(N2CCN(c3nc4ccccc4n4nnnc34)CC2)cc1,0.0,1.06,5.0%,1.78,i,15.0
CCOc1ccc(OCC)c(N=c2oc3c(C)ncc(CO)c3cc2C(N)=O)c1,1.0,1.01,2.0%,0.97,i,4.0
COC(=O)CSc1nc(N2CCOCC2)c2c(c1C#N)CC(C)(C)N(C)C2,13.0,1.05,11.0%,2.12*,i,6.0
COc1ccc(C(=O)Nc2ccccc2NC(=O)c2ccco2)cc1OC,13.0,1.01,4.0%,1.08,i,0.0
SMILES,MK inhibit,Abs 340nm,NADH enzymes,Fluor 339 460,DPM-DC inhibit,PMK inhibit
Cc1nc2sc(C#N)c(N)c2c2c1CCCC2,0.0,1.01,3.0%,2.52*,/,1.0
Cc1c2c(nc3c(C(=O)NC4CCCC4)cnn13)CCCC2,0.0,1.01,12.0%,4.9*,/,23.0
COc1ccc2c(c1OC)C(=O)OC2C1c2c(cc3c(c2OC)OCO3)CCN1C (configuration not stated),9.0,1,1.0%,1.06,i,26.0*!
COC(=O)c1ccccc1NC(=O)CSc1nc(-c2ccco2)cc(C(F)(F)F)n1,9.0,1.05,4.0%,1.2,i,4.0
COc1ccc(C(=O)c2ccc(N3CCN(C4CC(=O)NC4=O)CC3)cc2)cc1F (configuration not stated),6.0,1.33,3.0%,1.1,i,1.0
CCOC(=O)c1sc(C(=O)OCC)c(OCCO)c1OCCO,8.0,0.98,6.0%,1.11,i,10.0
CC(C)CC(=O)Nc1ccc2oc(-c3ccncc3)nc2c1,6.0,1.04,11.0%,3.72*,/,16.0
CCOC(=O)CSc1n[nH]c(-c2cccnc2)n1,0.0,1.01,9.0%,1.02,i,25.0*
Cc1occc1-c1nnc(SCC(=O)Nc2nccs2)n1CCc1ccccc1,11.0,1.03,12.0%,2.11*,i,13.0
N#Cc1c2c(c(NCCN3CCOCC3)n3c1nc1ccccc13)CCCC2,5.0,0.99,9.0%,1.77,i,21.0
COc1nc2cc(C)ccc2cc1-c1noc(-c2cccnc2)n1,6.0,1,6.0%,1.32,i,12.0
O=C(c1ccco1)N1CCN(c2ncnc3c(-c4ccccc4)nsc23)CC1,7.0,1.02,8.0%,1.41,i,9.0
COc1ccc(CNC(=O)C2CCCN(S(=O)(=O)c3cnc[nH]3)C2)cc1 (configuration not stated),9.0,1.01,8.0%,1.05,i,16.0
COC(=O)C1=CN(C2CC2)C=C(C(=O)OC)C1c1ccccc1OC,4.0,1.02,6.0%,3.78*,/,8.0
COc1ccc(-c2c(N)nnc3c2[nH]c2ccccc23)cc1OC,12.0,1.04,12.0%,4.59*,/,11.0
CCOc1ccc2[nH]c(=O)c(CN(CCc3ccccc3)C(=O)c3cnccn3)cc2c1,0.0,1.08,5.0%,1.39,i,16.0
COc1ccc2cc(CN(CCCN3CCOCC3)Cc3nnnn3C3CCCCC3)c(=O)[nH]c2c1,6.0,1.11,4.0%,1.23,i,1.0
CCOC(=O)CCc1c(C)c2ccc(OCC(=O)OC(C)C)cc2oc1=O,4.0,1.04,5.0%,3.69*,/,6.0

# High-throughput results (PubChem BioAssay)
